Reference: PubChem BioAssay AID1159580 (chemical genetic matrix, 2015)
Where “and” joins values, the source holds several entries; their conditions need not be identical. Identical values can stand only once. Among all 5,500 compounds or so, about 2,000 (36%) were called active. Another 18% or so got no clear call; they are omitted. Cut-off read from the data, not from the text of the source: active = normalized growth mostly below about 0.91 (no sharp cut-off); inconclusive = no clear call, values can overlap the other calls; inactive = mostly above about 0.92. The list shows a part of the results.

Experiment: chemical genetic growth profiling, strain panel (AID 1159580);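 note: tested at 20 µM; growth read once vehicle control cultures reached saturation at 30 °C; 1 = growth at the plate median or of vehicle wells; lower values mean less growth of the strain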
Conditions: S. cerevisiae deletion strains, growth OD

Measured: normalized growth

CCC(C(=O)O)c1ccccc1 (configuration not stated)
inactive: locus YAL013W, strain DEP1, stronger effect = lower value 1.01 | locus YAL021C, strain ccr4, stronger effect = lower value 0.973 | locus YAL026C, strain drs2, stronger effect = lower value 0.992 | locus YAL030W, strain snc1, stronger effect = lower value 0.989 | locus YBL061C, strain skt5, stronger effect = lower value 0.999 | locus YBR009C, strain hhf1, stronger effect = lower value 0.991 | locus YBR021W, strain FUR4, stronger effect = lower value 1.01 | locus YBR023C, strain chs3, stronger effect = lower value 0.993 | locus YBR171W, strain sec66, stronger effect = lower value 0.987 | locus YBR229C, strain ROT2, stronger effect = lower value 0.997 | locus YBR231C, strain swc5, stronger effect = lower value 1.01 | locus YBR279W, strain paf1, stronger effect = lower value 1 | locus YCL011C, strain gbp2, stronger effect = lower value 0.979 | locus YCL016C, strain dcc1, stronger effect = lower value 0.982 | locus YCL029C, strain bik1, stronger effect = lower value 1.01 | locus YCL061C, strain MRC1, stronger effect = lower value 0.982 | locus YCL069W, strain vba3, stronger effect = lower value 0.993 | locus YCR088W, strain abp1, stronger effect = lower value 0.988 | locus YDL005C, strain med2, stronger effect = lower value 0.98 | locus YDL035C, strain GPR1, stronger effect = lower value 1.03 | locus YDL040C, strain nat1, stronger effect = lower value 0.988 | locus YDL074C, strain BRE1, stronger effect = lower value 1.02 | locus YDL101C, strain DUN1, stronger effect = lower value 1 | locus YDL134C, strain PPH21, stronger effect = lower value 1 | locus YDL185W, strain tfp1, stronger effect = lower value 0.984 | locus YDL192W, strain arf1, stronger effect = lower value 1 | locus YDR001C, strain nth1, stronger effect = lower value 0.987 | locus YDR069C, strain doa4, stronger effect = lower value 0.999 | locus YDR101C, strain arx1, stronger effect = lower value 0.998 | locus YDR137W, strain rgp1, stronger effect = lower value 0.97 | locus YDR150W, strain NUM1, stronger effect = lower value 1.01 | locus YDR159W, strain sac3, stronger effect = lower value 0.964 | locus YDR162C, strain NBP2, stronger effect = lower value 1.01 | locus YDR195W, strain ref2 0.98 | locus YDR297W, strain sur2, stronger effect = lower value 0.983 | locus YDR318W, strain mcm21, stronger effect = lower value 0.994 | locus YDR334W, strain swr1, stronger effect = lower value 0.975 | locus YDR335W, strain msn5, stronger effect = lower value 1.02 | locus YDR388W, stronger effect = lower value 0.996 | locus YDR392W, strain spt3, stronger effect = lower value 0.991 | locus YDR502C, strain sam2, stronger effect = lower value 1 | locus YEL003W, strain gim4, stronger effect = lower value 0.997 | locus YEL037C, strain rad23, stronger effect = lower value 0.989 | locus YEL061C, strain CIN8 (second series), stronger effect = lower value 0.998 | locus YEL061C, strain CIN8, stronger effect = lower value 1.01 | locus YER015W, strain faa2, stronger effect = lower value 0.992 | locus YER016W, strain bim1, stronger effect = lower value 0.976 | locus YER110C, stronger effect = lower value 1 | locus YER111C, strain swi4, stronger effect = lower value 0.979 | locus YER155C, strain BEM2 (second series), stronger effect = lower value 0.975 | locus YER155C, strain BEM2, stronger effect = lower value 1.01 | locus YER167W, strain BCK2, stronger effect = lower value 1 | locus YFR010W, strain ubp6, stronger effect = lower value 0.995 | locus YGL078C, strain dbp3, stronger effect = lower value 0.979 | locus YGL086W, strain mad1, stronger effect = lower value 0.998 | locus YGL167C, strain pmr1, stronger effect = lower value 1 | locus YGL173C, strain kem1, stronger effect = lower value 0.997 | locus YGL227W, strain vid30, stronger effect = lower value 0.978 | locus YGL240W, strain doc1, stronger effect = lower value 1.02 | locus YGL248W, strain PDE1, stronger effect = lower value 1 | locus YGL253W, strain hxk2, stronger effect = lower value 0.99 | locus YGR078C, strain PAC10, stronger effect = lower value 1.02 | locus YGR135W, strain pre9, stronger effect = lower value 1.03 | locus YGR229C, strain SMI1, stronger effect = lower value 1.01 | locus YGR252W, strain gcn5, stronger effect = lower value 0.976 | locus YHR013C, strain ard1, stronger effect = lower value 0.963 | locus YHR027C, strain rpn1, stronger effect = lower value 1 | locus YHR030C, strain SLT2, stronger effect = lower value 1 and 0.961 | locus YHR079C, strain IRE1 (second series), stronger effect = lower value 1 | locus YHR079C, strain IRE1, stronger effect = lower value 0.959 | locus YHR094C, strain hxt1, stronger effect = lower value 0.997 | locus YHR129C, strain ARP1, stronger effect = lower value 0.995 | locus YHR142W, strain chs7, stronger effect = lower value 1.02 | locus YHR200W, strain rpn10, stronger effect = lower value 1 | locus YIL066C, strain RNR3, stronger effect = lower value 1.01 | locus YIL073C, strain SPO22, stronger effect = lower value 1.03 | locus YIL125W, strain kgd1, stronger effect = lower value 0.971 | locus YIR030C, strain dcg1, stronger effect = lower value 1.01 | locus YJL092W, strain hpr5, stronger effect = lower value 0.979 | locus YJL095W, strain BCK1 (second series), stronger effect = lower value 0.985 | locus YJL095W, strain BCK1, stronger effect = lower value 1.02 and 0.968 | locus YJL115W, strain asf1, stronger effect = lower value 0.984 | locus YJL129C, strain trk1, stronger effect = lower value 0.983 | locus YJL134W, strain LCB3, stronger effect = lower value 1.01 | locus YJL154C, strain vps35, stronger effect = lower value 0.988 | locus YJL164C, strain tpk1, stronger effect = lower value 0.98 | locus YJL166W, strain qcr8, stronger effect = lower value 0.995 | locus YJL168C, strain set2, stronger effect = lower value 0.995 | locus YJL187C, strain SWE1 (second series), stronger effect = lower value 1 | locus YJL187C, strain SWE1, stronger effect = lower value 0.971 | locus YJR043C, strain POL32, stronger effect = lower value 1.03 | locus YJR066W, strain TOR1, stronger effect = lower value 0.887
